Screening data: PubChem BioAssay, National Center for Advancing Translational Sciences (NCATS)
Coupling enz: qHTS Assay for Inhibitors of Fructose-1,6-bisphosphate Aldolase from Giardia Lamblia: Coupling assay counterscreen. AID 2472, 2010. activity change, negative = inhibition, % at 58.2 µM, hits read low. coupling enzyme system counterscreen, AmpLite Red fluorescence. 0.67% of 290,000 active; in the data active = activity change below about -30%
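Counterscreen lacking aldolase: glyceraldehyde-3-phosphate coupling-enzyme reagent preincubated 10 min at RT with compound (at 57.5 uM final), then substrate/coupling system with AmpLite Red added; fluorescence read at 525/598 nm after 20 min RT.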
Tau fluor cs: Counterscreen qHTS for Inhibitors of Tau Fibril Formation, Fluorescence Polarization | 0.93% of 280,000 active | tau K18 P301L Alexa594 fluorescence, heparin fibrillization | Potency, µM (highest dose often 57.7 µM), without a hit: at the top dose activity change, negative = decrease; note: potency is the fitted concentration of half-maximal effect; nearly all actives have a fitted effect of over 55% in size
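Human K18 P301L tau (15 uM unlabeled plus 0.24 uM Alexa 594-labeled, final) in 100 mM sodium acetate pH 7 was mixed with compound and 20 uM heparin and incubated 6 hr at 37 C.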
Tau FP inhib: qHTS for Inhibitors of Tau Fibril Formation, Fluorescence Polarization | Microtubule-associated protein tau (Homo sapiens), P10636 | K18 P301L tau heparin fibrillization, Alexa594 FP, 6 h | Potency, µM (top dose mostly 57.7 µM), for inactives: at the highest dose activity, negative = inhibition, actives largely listed as inhibitors | 0.39% of 280,000 active | AID 1468, 2008; note: potency is the fitted concentration of half-maximal effect; nearly all actives have a fitted effect of over 55% in size
Target sequence (P10636 561-689 P618L limits assumed): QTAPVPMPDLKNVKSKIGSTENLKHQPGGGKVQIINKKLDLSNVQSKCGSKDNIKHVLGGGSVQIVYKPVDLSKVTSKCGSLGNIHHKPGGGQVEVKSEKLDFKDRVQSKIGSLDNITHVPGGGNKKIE
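Compound effects on tau fibrillization are measured by Alexa 594 fluorescence polarization (ex 555, em 632 nm). K18 P301L tau is used at 15 uM with 0.24 uM labeled tracer, and 20 uM heparin induces aggregation over 6 hr at 37 C.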
Tau ThT inhib: qHTS for Inhibitors of Tau Fibril Formation, Thioflavin T Binding | 2.1% of 270,000 active | recombinant tau K18 P301L (four-repeat tau fragment), heparin-induced fibrillization, ThT fluorescence | AID 1460, 2008 | Potency, µM (titrated, usually from 57.4 µM), without a hit: at the top dose activity, negative = inhibition, hits mostly inhibitors; note: potency is the fitted concentration of half-maximal effect; nearly all actives have a fitted effect of over 55% in size
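Heparin-induced fibrillization of the P301L-mutant K18 repeat-domain fragment of human tau was followed by ThT binding in quantitative high-throughput format.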
G9a inh: qHTS Assay for Inhibitors of Histone Lysine Methyltransferase G9a | Histone-lysine N-methyltransferase EHMT2 (Homo sapiens), Q96KQ7 | G9a H3K9 monomethylation, AlphaScreen, 2 h | Potency, µM (top dose mostly 102 µM), inactives show at the highest dose activity, negative = inhibition, hits mostly inhibitors | 8.8% of 350,000 active | AID 504332, 2011; note: potency is the fitted concentration of half-maximal effect; nearly all actives have a fitted effect of over 75% in size
Target sequence (Q96KQ7 913-1193 limits assumed): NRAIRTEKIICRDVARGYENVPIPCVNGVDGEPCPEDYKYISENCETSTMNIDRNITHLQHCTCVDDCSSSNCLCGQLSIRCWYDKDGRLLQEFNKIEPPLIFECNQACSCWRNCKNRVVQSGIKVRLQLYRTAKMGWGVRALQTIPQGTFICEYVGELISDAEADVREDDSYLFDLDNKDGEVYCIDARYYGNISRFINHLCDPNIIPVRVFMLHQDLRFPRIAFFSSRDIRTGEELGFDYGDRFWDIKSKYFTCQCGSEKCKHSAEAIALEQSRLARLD
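G9a (20 nM) preincubated 15 min RT with compounds, then 500 nM biotinylated H3K9 peptide and 20 uM SAM added; 2 h RT reaction. Monomethyl-H3K9 product detected by AlphaScreen with anti-H3K9me1 antibody, streptavidin donor and anti-rabbit IgG acceptor beads.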
Sfp PPTase inh: qHTS Assay for Inhibitors of Bacillus subtilis Sfp phosphopantetheinyl transferase (PPTase); 4'-phosphopantetheinyl transferase ffp (Bacillus subtilis), Q9F4F7; Biochemical Sfp PPTase activity, qHTS; Potency, µM, for inactives: largest response in the series, negative = inhibition, usual class: inhibitors; 3.5% of 310,000 active;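 note: the enzyme is Sfp with the accession as filed and its product quenches rhodamine fluorescence; potency is the fitted concentration of half-maximal effect; 0% = enzyme reaction without inhibitor and -100% = no enzyme wells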
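Sfp 15 nM + cpd, 15 min RT; start w/ rhodamine-CoA 5 uM, BHQ-2-YbbR 12.5 uM (final); 50 mM Hepes pH 7.6, 10 mM MgCl2, 0.01% NP-40, 0.01% BSA; read 525/598 nm at 0 and 30 min.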
The depositor's hits bear a star; ! = a repeat was not active; [ ] = another dose, or the depositor's remark. Most compounds without a hit are left out; they make up all but 11% or so of the library. Unless noted, calls come from the whole dose curve; as a rule, active = well fitted curve in the direction sought with a large enough effect; inconclusive = small, poorly fitted or top-dose-only effect, or another doubt; inactive = no such curve, though single readings can be large; an effect the other way counts as inactive or inconclusive. Unless noted, % is set by controls: 0 for no effect and ±100 for the full control effect.

What do the screens show for `Cc1ccc(-c2ccc(/C=C3\C(=O)ON=C3c3ccccc3)o2)c([N+](=O)[O-])c1`?
Coupling enz: -1; Tau fluor cs: inconclusive; Tau FP inhib: -12%; Tau ThT inhib: 16µM*; G9a inh: 27%[0.501 µM]; Sfp PPTase inh: 22µM*

How did CSc1nc(N2CCOCC2)nc2ccc(C)cc12 do in these assays?
G9a inh: -8%[2.33 µM]

How did CCCn1c(=O)c2[nH]c(-c3ccc(S(=O)(=O)O)cc3)nc2n(CCC)c1=O do in these assays?
Tau fluor cs: -12%; Tau FP inhib: -9%; Tau ThT inhib: -11%; G9a inh: 21µM*!

How did COc1cccc(/C=C2\N=C(SC)SC2=O)c1OC do in these assays?
Coupling enz: 6; Tau fluor cs: -28%; Tau FP inhib: inconclusive; Tau ThT inhib: inconclusive; G9a inh: 28%; Sfp PPTase inh: -3%

How did CCCCN1C(=O)Cc2c1nc(N)c1c(N)nc(N(CCC)CCC)c(C#N)c21 do in these assays?
Coupling enz: -11; Tau fluor cs: -25%; Tau FP inhib: 2%; Tau ThT inhib: inconclusive; G9a inh: 40µM*; Sfp PPTase inh: 2%

What do the screens show for `Clc1cccc(N/N=C/c2ccc(N3CCOCC3)s2)c1`?
Coupling enz: -4; Tau fluor cs: 16µM*[quencher]; Tau FP inhib: inconclusive; Tau ThT inhib: 13µM*; G9a inh: 1.1µM*; Sfp PPTase inh: inconclusive

What do the screens show for `Cc1cc(C)c(OCC(=O)N(Cc2ccc(N(C)C)cc2)Cc2ccco2)c(C)c1`?
Tau fluor cs: inconclusive; Tau FP inhib: -4%; Tau ThT inhib: inconclusive; G9a inh: 13µM*

Results for Cc1ccc(N(CC(=O)Nc2cccc(Cl)c2C)S(=O)(=O)c2c(C)noc2C)cc1 ?
Tau fluor cs: -19%; Tau FP inhib: -12%; Tau ThT inhib: 5%; G9a inh: 16%[59 µM]

What do the screens show for `O=C1C2C3C=CC(C4CC34)C2C(=O)N1/N=C/c1ccc(-c2ccc(F)cc2[N+](=O)[O-])o1` (centres undefined)?
Coupling enz: -9; Tau fluor cs: inconclusive; Tau FP inhib: inconclusive; Tau ThT inhib: inconclusive; G9a inh: 8.9µM*; Sfp PPTase inh: -24%

Results for COc1ccc(-n2c3c(cc(C(=O)NNc4ccccc4C)c2=O)C(=O)CC(C)(C)C3)cc1 ?
Coupling enz: 2; Tau fluor cs: -8%; Tau FP inhib: -2%; Tau ThT inhib: -5%; G9a inh: 50µM*; Sfp PPTase inh: 4%

What do the screens show for `C=CCOc1ccc(C(=O)/C=C2/C(=O)Nc3ccccc32)cc1`?
Coupling enz: 0; G9a inh: inconclusive; Sfp PPTase inh: 13%

Results for O=C(Oc1ccc2ccc(=O)oc2c1)c1ccco1 ?
G9a inh: -21%; Sfp PPTase inh: 5%

Results for Cc1coc2cc3oc(=O)c(CC(=O)NCCc4ccccc4)c(C)c3cc12 ?
Tau fluor cs: 2%; Tau FP inhib: -4%; Tau ThT inhib: 6%; G9a inh: -5%[59 µM]

How did CCn1cc(C(=O)NCCN(C)C)c(=O)c2cc(F)c(N3CCN(C)CC3)cc21 do in these assays?
Coupling enz: 0; G9a inh: 50µM*; Sfp PPTase inh: -2%

How did COCCSc1ccccc1C(=O)Nc1cccnc1 do in these assays?
Coupling enz: 0; Tau fluor cs: -13%; Tau FP inhib: -7%; Tau ThT inhib: -10%; G9a inh: 1.6µM*; Sfp PPTase inh: inconclusive
